The text below walks through data of PubChem BioAssay.

A number with no mark means an inactive call.

The test can be described thus: optical density shifts of acrAB sulA E. coli – strain DRC41, OD650, 48 h, E. coli filamentation inducer project, primary screen (AID 1152).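 Further: E. coli MC1000 strain DRC41 lacking acrAB efflux pump and sulA.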 The note with it: higher = more signal, called active from +8 up or from −8 down.
With `COc1cc2c(cc1O)C(C1CC1)N(Cc1cc3c(cc1Br)OCO3)CC2` (stereo not given), the z-score is -1.46. For `C=C(CCCC)C(=O)CC[C@H](OC(C)=O)c1cccc(OCCO)c1` the value was 0.648; for `C=CC[C@]1(C(=O)N2CCCCC2)N=C(c2ccc(OCCCO)cc2)O[C@H]1c1ccccc1`, 0.573. The value for `COCCOC(=O)N1C(=O)[C@@]2(c3cc(C#CCCO)ccc31)[C@H](C(=O)N1CCN(c3ncccn3)CC1)[C@H]1C(=O)O[C@H](c3ccccc3)[C@H](c3ccccc3)N1[C@@H]2c1ccccc1OCCO` was 1.21. Regarding `COCCOC(=O)N1C(=O)[C@@]2(c3cc(C#CCCO)ccc31)[C@H](C(=O)N1CCc3cc(OC)c(OC)cc3C1)[C@H]1C(=O)O[C@H](c3ccccc3)[C@H](c3ccccc3)N1[C@@H]2c1ccc(O)cc1`, the z-score is 0.38.

Consider `CCCCN1CC=CC23O[C@@H]4/C=C\CCC(C)OC(=O)C4[C@H]2C(=O)N(CCCCCO)[C@@H]3C1=O` (stereo not given in full), for which the z-score was 0.119. `C=CCN1C(=O)[C@@]2(O[C@@H](CCO)[C@H]([Si](C)(C)c3ccc(OC)cc3)[C@H]2C)c2cc(NC(=O)c3ccc(OC)cc3)ccc21`: the z-score is -0.0564. The value for `CC(=O)n1cc(C(O)C2C=CC3C(=O)N(C)C(=O)C3N2Nc2ccccc2)c2ccccc21` (stereo not given) was -1.39; that for `Cc1ccc(C(C)CC(O)C2C=CC3C(=O)N(c4ccccc4)C(=O)C3N2Nc2ccc([N+](=O)[O-])cc2)o1` (stereo not given) was -0.571. The value for `[N-]=[N+]=NCc1ccccc1[C@H]1OC(c2ccc(OCCCO)cc2)=N[C@@]1(Cc1ccccc1)C(=O)NCc1ccccc1` was 0.336.
